Bioassay records (PubChem)
The list is not random: actives were taken first. Their share in the collection is about 3%.
MITF TRPM1 inh = inhibitors of MITF-driven TRPM1 promoter in melanoma cells. inhibition, % at 12.5 µM. 0.83% of 330,000 active. SK-MEL-5 TRPM1 promoter luciferase, 24 h;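 active = mean inhibition across replicates of 60% or more, whatever share of single replicates reaches that level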
TROY NFkB inh = inhibitors of TROY-dependent NF-kB signaling; 0.98% of 360,000 active; Q293 LMP1-TROYcd NF-kB luciferase reporter, 4 h; AID 1347056; inhibition, % at 10 µM;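 active = compounds whose plate-normalised and pattern-corrected inhibition of the luciferase reporter signal at the single screening dose is 50% or more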
LGR2 inh = Drosophila LGR2 receptor signaling inhibition; HEK293 LGR2, CRE-luciferase, bursicon-stimulated, 4 h; inhibition, % at 9.99 µM; 0.35% of 380,000 active;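 active = drop in luminescence signal, shown as inhibition above about 50% in the replicate tests, limit read from the data, passing the limit was not always enough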;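 note: agonist challenge used bursicon conditioned medium at about half maximal strength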
TWEAK-Fn14 inh = inhibitors of TWEAK-Fn14 interaction signaling. 2% of 360,000 active. TWEAK-stimulated Fn14 reporter cells, luciferase luminescence, 8 h. inhibition, % at 10 µM. AID 1159606; in the data active = inhibition above about 50%
MITF act = increases MITF-driven TRPM1 promoter luciferase signal | SK-MEL-5 TRPM1-promoter luciferase, 24 h; % of positive control, neutral wells = 0 | activation, % at 12.5 µM | 0.75% of 300,000 active;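 active = mean activation of at least 80% with every replicate also reaching 80%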
LMP1 NFkB inh = inhibitors of Epstein-Barr LMP1-induced NF-kappaB reporter. LMP1-induced NF-kappaB luciferase reporter cells, luminescence. inhibition, % at 12.5 µM. 0.69% of 350,000 active; in the data active = inhibition above about 41%
Large screens that a line does not name were inactive; ! = not confirmed by another sample.

Cc1ccc(S(=O)(=O)N2CCCCC2C(=O)N(C)c2ccccc2)cc1 (stereo unspecified)	none
Nc1c2c(nc3sc4c(c13)CCCC4)-c1ccccc1CC2	TROY NFkB inh 56 (no result: MITF act)
Cc1ccc(NC(=O)c2ccccc2NS(=O)(=O)c2ccc(Cl)s2)cc1	TWEAK-Fn14 inh 58
O=[N+]([O-])c1ccc(Sc2nc3ccccc3o2)c([N+](=O)[O-])c1	MITF TRPM1 inh 87, LGR2 inh 97, TWEAK-Fn14 inh 58
CC(=O)Oc1cc(O)c2c(=O)c(OC(C)=O)c(-c3ccc(OC(C)=O)c(OC(C)=O)c3)oc2c1	TWEAK-Fn14 inh 67.9 (no result: LGR2 inh)
O=C(Nc1ccc([N+](=O)[O-])cc1)Nc1ccc(OC(F)F)c(Cl)c1	MITF TRPM1 inh 76, TROY NFkB inh 61, TWEAK-Fn14 inh 82, LMP1 NFkB inh 68
CCN(CC)c1nc(C)nc2c1cnn2CCc1ccccc1	MITF act 89.1 (no result: LGR2 inh)
C[C@@H]1CN([C@H](C)CO)C(=O)Cc2cc(NC(=O)Cc3ccccc3)ccc2O[C@@H]1CN(C)C(=O)Nc1cccc2ccccc12	none (no result: MITF TRPM1 inh, TROY NFkB inh, TWEAK-Fn14 inh, MITF act, LMP1 NFkB inh)
Cc1ccc(Cn2ncc3c(N4CCN(c5ccc(C)cc5)CC4)ncnc32)cc1	TWEAK-Fn14 inh 61 (no result: LGR2 inh)
CCCc1nc2c(=O)n(C)c(=O)nc-2n(C)n1	MITF TRPM1 inh 104, TROY NFkB inh 90, LGR2 inh 102, TWEAK-Fn14 inh 104, LMP1 NFkB inh 90
C/C(=C\CNc1ncnc2nc[nH]c12)CO	none
COc1cccc(-c2nc(NC(C)C)c3ccccc3n2)c1O	TWEAK-Fn14 inh 68 (no result: LGR2 inh)
N=c1c(-c2nc3ccccc3[nH]2)cc(C(=O)c2ccco2)nn1-c1ccccc1	none
CN(C)c1ccc(NC2=C(Cl)C(=O)c3ccccc3C2=O)cc1	MITF TRPM1 inh 101.6, TWEAK-Fn14 inh 102.0
CS(=O)(=O)c1ccccc1C(=O)Nc1ccccc1Cc1ccccc1	none
Cc1ccc(-c2nnc(N3CCCCC3)c3ccccc23)cc1S(=O)(=O)N(C)C	none
O=C(N/N=C/C(Cl)=C\c1ccccc1)c1cccs1	none (no result: MITF act)
C[C@@H]1CN([C@H](C)CO)C(=O)Cc2cc(NS(=O)(=O)c3ccc(F)cc3)ccc2O[C@H]1CN(C)Cc1ccc2c(c1)OCO2	none (no result: MITF TRPM1 inh, TROY NFkB inh, TWEAK-Fn14 inh, MITF act, LMP1 NFkB inh)
COc1cc(/C=N/N=C2/NC(=O)C(CC(=O)O)S2)ccc1OCc1ccc(Cl)cc1 (stereo unspecified)	none
Cc1ccc(CNC(=O)c2oc3ccc(S(=O)(=O)N4CCC5(CC4)OCCO5)cc3c2C)cc1	TWEAK-Fn14 inh 53.6 (no result: LGR2 inh, MITF act)
C[C@@H]1CN([C@@H](C)CO)C(=O)c2cc(NC(=O)Cc3ccccc3)ccc2O[C@@H](C)CCCCO[C@H]1CN(C)CC1CCCCC1	none (no result: MITF TRPM1 inh, TROY NFkB inh, TWEAK-Fn14 inh, MITF act, LMP1 NFkB inh)
CCOC(=O)c1ccc(NC(=O)CSc2nc(N3CCOCC3)nc(N3CCOCC3)n2)cc1	LMP1 NFkB inh 65.7
O=S(=O)(N[C@@H]1CC[C@H](CCn2cc(C3(O)CCCC3)nn2)O[C@H]1CO)c1ccccc1	none (no result: MITF TRPM1 inh, TROY NFkB inh, TWEAK-Fn14 inh, MITF act, LMP1 NFkB inh)
C[C@@H](NC(=O)C[C@H]1CC[C@H](NC(=O)C2CCC2)[C@H](CO)O1)c1ccccc1	none (no result: MITF TRPM1 inh, TROY NFkB inh, TWEAK-Fn14 inh, MITF act, LMP1 NFkB inh)
Cc1ccc(S(=O)(=O)CC(CN2CCOCC2)N2CCOCC2)cc1 (stereo unspecified)	none
COCC(=O)Nc1ccc2c(c1)OC[C@@H](C)N(Cc1cc(F)ccc1F)C[C@H](C)[C@@H](OC)CN(C)C2=O	none (no result: MITF TRPM1 inh, TROY NFkB inh, TWEAK-Fn14 inh, MITF act, LMP1 NFkB inh)
O=C(Nc1nc(-c2ccccn2)cs1)C1CC(=O)N(c2ccc3c(c2)OCCO3)C1 (stereo unspecified)	TWEAK-Fn14 inh 70
O=C(C[C@@H]1CC[C@H]2[C@@H](COC[C@@H](O)CN2C(=O)Nc2ccc(F)cc2)O1)NC1Cc2ccccc2C1	none (no result: MITF TRPM1 inh, TROY NFkB inh, TWEAK-Fn14 inh, MITF act, LMP1 NFkB inh)
Cc1ccc(C2=N/C(=C\c3c(C)nn(-c4ccccc4)c3N3CCCC3)C(=O)O2)cc1	none
O=C(Nc1ccc(Cl)c([N+](=O)[O-])c1)C(Sc1ccccc1)c1ccccc1 (stereo unspecified)	TROY NFkB inh 55, TWEAK-Fn14 inh 94
CCC(=O)C1CCCN(C(=O)c2ccc3nc(-c4cccc(OC)c4)oc3c2)C1 (stereo unspecified)	TROY NFkB inh 53.4
Cc1cccn2c(=O)c3cc(S(=O)(=O)c4ccc(F)cc4)c(=N)n(Cc4ccco4)c3nc12	LGR2 inh 53, TWEAK-Fn14 inh 56
C[C@@H](NC(=O)C[C@@H]1C[C@H]2c3cc(NC(=O)Nc4ccccc4F)ccc3O[C@H]2[C@@H](CO)O1)c1ccccc1	none (no result: MITF TRPM1 inh, TROY NFkB inh, TWEAK-Fn14 inh, MITF act, LMP1 NFkB inh)
O=C(Nc1ccc(Cl)c(Cl)c1)Nc1nnc(CC2=CCCCC2)s1	LMP1 NFkB inh 71
Cc1ccc(NC(=O)CN2CCCC2c2cccn2C)cc1C (stereo unspecified)	none
OC(COC1CCCCC1)CN1CCN(c2ccccc2)CC1 (stereo unspecified)	none (no result: LGR2 inh, MITF act)
O=C(Nc1nc2ccccc2s1)c1cnccn1	TWEAK-Fn14 inh 56 (no result: LGR2 inh)
